PubChem BioAssay (NCATS)
Results filed as inconclusive are left out. A number with no mark means an inactive call. Activity calls are given as the source filed them. Calls follow the shape of the dose curve; as a rule, active = well fitted inhibition curve with a large enough effect; inconclusive = small, poorly fitted or top-dose-only effect; inactive = flat fitted curve, though single readings scatter.

system: CP262; experiment: qHTS profiling for inhibitors of Plasmodium falciparum proliferation (AID 504749); also: nearly all actives have a fitted effect of over 60% in size;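 as to activity, negative = inhibition: 0% = DMSO vehicle and full inhibition = artemisinin control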; conditions: P. falciparum in erythrocytes, SYBR Green DNA, 72 h; series mostly up to 28.7 µM; activity, negative = inhibition: at the top concentration
In short: (§1)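 Quantitative HTS: compounds pinned into medium, infected erythrocytes added (0.3% parasitemia, 2.5% hematocrit), 72 h culture at 37 C under 5% CO2. Saponin/Triton lysis with SYBR Green I, overnight RT, then fluorescence read.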
Potency is read from the fitted curve at half-maximal effect.

Structure (SMILES)	activity, negative = inhibition	Potency
CC/C=C\C/C=C\C/C=C\C/C=C\C/C=C\C/C=C\CCC(=O)O	1.08%	–
O=C(O)/C=C/c1ccccc1	-1.19%	–
CC(=O)Oc1cccc(C(=O)O)c1OC(C)=O	-10.7%	–
CC(CNC(=O)c1cccnc1)NC(=O)c1cccnc1 (stereo not drawn)	1.1%	–
CN=C1C=CC(=C(c2ccc(N(C)C)cc2)c2ccc(N(C)C)cc2)C=C1	–	0.757 µM (active)
CC/C(=C(/CC)c1ccc(OP(=O)(O)O)cc1)c1ccc(OP(=O)(O)O)cc1	14.5%	–
ClC(Cl)Cl	-2.38%	–
CCCCCCCCCCCCCCCCCC[N+](C)(C)CCC[Si](OC)(OC)OC	1.24%	–
Oc1cc(O)cc(O)c1	14.7%	–
CC(=O)Nc1c(I)c(C(=O)O)c(I)c(N(C)C(C)=O)c1I	4.92%	–
CC(C)CCC[C@@H](C)[C@H]1CC[C@H]2[C@@H]3CC=C4C[C@@H](O)CC[C@]4(C)[C@H]3CC[C@]12C	4.01%	–
CCCCCCCCCCCCOCCCN	-0.013%	–
CC(C)(C)c1ccc2c(S(=O)(=O)O)c(C(C)(C)C)ccc2c1	-1.3%	–
CCSc1ccc2c(c1)N(CCCN1CCN(C)CC1)c1ccccc1S2	-0.131% [at 12.8 µM]	–
c1ccc(-n2cnnn2)cc1	-9.38%	–
CN1CCC(OC(=O)C(Oc2ccc(Cl)cc2)Oc2ccc(Cl)cc2)CC1	-3.23%	–
CC(C)Cc1ccc([C@@H](C)C(=O)NS(C)(=O)=O)cc1	1.15%	–
CCCc1ccc(C(=O)O)cc1	3.02%	–
CNC(=O)c1c(I)c(C(=O)NCC(=O)Nc2c(I)c(C(=O)O)c(I)c(C(=O)NCCO)c2I)c(I)c(N(C)C(C)=O)c1I	-19.7%	–
CC1CC(O)CC(C)(C)C1 (stereo not drawn)	-0.0353%	–

Structure (SMILES)	activity, negative = inhibition	Potency
C=Cc1ccc(S(=O)(=O)O)cc1	9.17%	–
OCC1(CO)COC(C(Cl)(Cl)Cl)OC1	3.86%	–
CC(C)(C)CC(C)(C)c1cc(Cc2cc(C(C)(C)CC(C)(C)C)cc(-n3nc4ccccc4n3)c2O)c(O)c(-n2nc3ccccc3n2)c1	7.16%	–
O=C(O)c1ccc(OCCn2ccnc2)cc1	-1.67%	–
CC(C)c1ncc([N+](=O)[O-])n1C	0.776%	–
CN1c2c(nc(N)[nH]c2=O)NCC1CNc1ccc(C(=O)NC(CCC(=O)O)C(=O)O)cc1 (stereo not drawn)	4.56%	–
N=C(N)n1cccn1	-4.5%	–
N[C@H](CC(=O)O)C(=O)O	13.8%	–
NCC(O)CC(=O)O (stereo not drawn)	16.8%	–
CCN(CC)C(=O)c1cccnc1	4.93%	–
CCOC(C)OCC	13.1%	–
FCOC(C(F)(F)F)C(F)(F)F	-1.49%	–
CN[C@@H]1[C@H](O[C@H]2[C@H](O[C@H]3[C@H](O)[C@@H](O)[C@H](N=C(N)N)[C@@H](O)[C@@H]3N=C(N)N)O[C@@H](C)[C@]2(O)C=O)O[C@@H](CO)[C@H](O)[C@H]1O	4.53%	–
CC(C)[C@@H](N)C(=O)O	4.88%	–
O=C(O)COc1ccc(CCNS(=O)(=O)c2ccccc2)s1	5.13%	–
CC(=O)Nc1ccc(OC(=O)c2ccccc2O)cc1	0%	–
CC(C)O	-0.201%	–
C=CC[C@@H]1/C=C(\C)C[C@H](C)C[C@H](OC)[C@H]2O[C@@](O)(C(=O)C(=O)N3CCCC[C@H]3C(=O)O[C@H](/C(C)=C/[C@@H]3CC[C@@H](O)[C@H](OC)C3)[C@H](C)[C@@H](O)CC1=O)[C@H](C)C[C@@H]2OC	–	4.26 µM (active)
Cc1cc(=O)c(C(=O)N[C@@H](C(=O)N[C@@H]2C(=O)N3C(C(=O)O)=C(CSc4nnnn4C)CS[C@H]23)c2ccc(O)cc2)c[nH]1	4.9%	–

system: CP265; experiment: as above; conditions: P. falciparum in erythrocytes, SYBR Green DNA, 72 h; series mostly up to 28.7 µM; activity, negative = inhibition: at the top concentration
In short: as §1

Structure (SMILES)	activity, negative = inhibition	Potency
CC/C=C\C/C=C\C/C=C\C/C=C\C/C=C\C/C=C\CCC(=O)O	-24.7%	–
O=C(O)/C=C/c1ccccc1	-3.7%	–
CC(=O)Oc1cccc(C(=O)O)c1OC(C)=O	4.25%	–
CC(CNC(=O)c1cccnc1)NC(=O)c1cccnc1 (stereo not drawn)	-2.21%	–
CN=C1C=CC(=C(c2ccc(N(C)C)cc2)c2ccc(N(C)C)cc2)C=C1	–	0.794 µM (active)
CC/C(=C(/CC)c1ccc(OP(=O)(O)O)cc1)c1ccc(OP(=O)(O)O)cc1	7.57%	–
ClC(Cl)Cl	-12%	–
CCCCCCCCCCCCCCCCCC[N+](C)(C)CCC[Si](OC)(OC)OC	-8.71%	–
Oc1cc(O)cc(O)c1	0.587%	–
CC(=O)Nc1c(I)c(C(=O)O)c(I)c(N(C)C(C)=O)c1I	4.04%	–
CC(C)CCC[C@@H](C)[C@H]1CC[C@H]2[C@@H]3CC=C4C[C@@H](O)CC[C@]4(C)[C@H]3CC[C@]12C	-2.15%	–
CCCCCCCCCCCCOCCCN	5.76%	–
CC(C)(C)c1ccc2c(S(=O)(=O)O)c(C(C)(C)C)ccc2c1	11.5%	–
CCSc1ccc2c(c1)N(CCCN1CCN(C)CC1)c1ccccc1S2	-14.8% [at 12.8 µM]	–
c1ccc(-n2cnnn2)cc1	-1.97%	–
CN1CCC(OC(=O)C(Oc2ccc(Cl)cc2)Oc2ccc(Cl)cc2)CC1	3.04%	–
CC(C)Cc1ccc([C@@H](C)C(=O)NS(C)(=O)=O)cc1	0.0807%	–
CCCc1ccc(C(=O)O)cc1	-2.95%	–
CNC(=O)c1c(I)c(C(=O)NCC(=O)Nc2c(I)c(C(=O)O)c(I)c(C(=O)NCCO)c2I)c(I)c(N(C)C(C)=O)c1I	-1.16%	–
CC1CC(O)CC(C)(C)C1 (stereo not drawn)	2.27%	–

Structure (SMILES)	activity, negative = inhibition	Potency
C=Cc1ccc(S(=O)(=O)O)cc1	8.91%	–
OCC1(CO)COC(C(Cl)(Cl)Cl)OC1	7.39%	–
CC(C)(C)CC(C)(C)c1cc(Cc2cc(C(C)(C)CC(C)(C)C)cc(-n3nc4ccccc4n3)c2O)c(O)c(-n2nc3ccccc3n2)c1	6.17%	–
O=C(O)c1ccc(OCCn2ccnc2)cc1	2.02%	–
CC(C)c1ncc([N+](=O)[O-])n1C	3.74%	–
CN1c2c(nc(N)[nH]c2=O)NCC1CNc1ccc(C(=O)NC(CCC(=O)O)C(=O)O)cc1 (stereo not drawn)	6.76%	–
N=C(N)n1cccn1	8.27%	–
N[C@H](CC(=O)O)C(=O)O	5.16%	–
NCC(O)CC(=O)O (stereo not drawn)	7.52%	–
CCN(CC)C(=O)c1cccnc1	2.73%	–
CCOC(C)OCC	7.9%	–
FCOC(C(F)(F)F)C(F)(F)F	5.47%	–
CN[C@@H]1[C@H](O[C@H]2[C@H](O[C@H]3[C@H](O)[C@@H](O)[C@H](N=C(N)N)[C@@H](O)[C@@H]3N=C(N)N)O[C@@H](C)[C@]2(O)C=O)O[C@@H](CO)[C@H](O)[C@H]1O	14.7%	–
CC(C)[C@@H](N)C(=O)O	0.677%	–
O=C(O)COc1ccc(CCNS(=O)(=O)c2ccccc2)s1	8.34%	–
CC(=O)Nc1ccc(OC(=O)c2ccccc2O)cc1	0.199%	–
CC(C)O	0.231%	–
C=CC[C@@H]1/C=C(\C)C[C@H](C)C[C@H](OC)[C@H]2O[C@@](O)(C(=O)C(=O)N3CCCC[C@H]3C(=O)O[C@H](/C(C)=C/[C@@H]3CC[C@@H](O)[C@H](OC)C3)[C@H](C)[C@@H](O)CC1=O)[C@H](C)C[C@@H]2OC	–	0.631 µM (active)
Cc1cc(=O)c(C(=O)N[C@@H](C(=O)N[C@@H]2C(=O)N3C(C(=O)O)=C(CSc4nnnn4C)CS[C@H]23)c2ccc(O)cc2)c[nH]1	5.14%	–
